Results on 13 molecules are retold here after PubChem BioAssay (EPA / NIEHS).

Test [1] in a line: CCTE_Shafer_MEA_dev_inter_network_spike_interval_mean: CCTE's Neural Network Formation Assay for Mean Inter-network Spike Interval, Shafer Lab (AID 2284047).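 As to AC50: potency for a decrease in mean inter-network spike interval below DMSO.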 The procedure, abridged:
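Rat cortical cultures, 1.5 x 10^5 cells/well on 48-well MEA plates; continuous exposure days 0–12, medium and compound refreshed DIV 5, 9. Mean time between consecutive network-spike peaks; AUC across DIV 5/7/9/12; DMSO baseline, negative fitting direction.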

A short description of test [2]: CCTE_Shafer_MEA_dev_network_spike_peak: CCTE's Neural Network Formation Assay for Mean Number of Electrodes in Network Spike, Shafer Lab (AID 2284049).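 As to AC50: fitted for loss of signal meaning fewer electrodes in network spikes than DMSO.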 The procedure, abridged: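 Continuous 12-day exposure of rat cortical cultures, starting at plating, on MEA plates. Endpoint: electrodes participating in network-spike peaks, AUC across DIV 5–12, DMSO as negative control.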

The subject of another test is DIO2 (gene 1734). Description: CCTE_GLTED_hDIO2: CCTE's human Deiodinase 2 (DIO2) Inhibition Assay, Great Lakes Toxicology and Ecology Division (GLTED) Lab (AID 2284050; active = hit-call score of the fitted dose curve at least 0.9, where 1 is the maximum). As for the experimental part: CCTE_GLTED_hDIO2 is a cell-free, single-readout assay designed to test the inhibitory activity of chemicals toward human iodothyronine Deiodinase type 2 (DIO2) enzyme. Enzyme is incubated in presence of test chemical for 3 hours during which uninhibited enzyme liberates free iodide from substrate. Free iodide is measured in a second step using the Sandell-Kolthoff method.CCTE_GLTED_hDIO2 is the assay component measured from the CCTE_GLTED_hDIO2 assay. It is designed to make measurements of enzyme activity, a form of enzyme reporter, as detected with absorbance signals by spectrophotometry.Data from the assay component CCTE_GLTED_hDIO2 was analyzed into 1 assay endpoint. This assay endpoint, CCTE_GLTED_hDIO2, was analyzed in the positive analysis fitting direction relative to DMSO as the negative control and baseline of activity. Using a type of enzyme reporter, loss-of-signal activity can be used to understand changes in the enzymatic activity as they relate to the gene DIO2. Furthermore, this assay endpoint can be referred to as a primary readout, because the performed assay has only produced 1 assay endpoint. To generalize the intended target to other relatable targets, this assay endpoint is annotated to the 'deiodinase' intended target family, where the subfamily is 'deiodinase Type 2'.
Human deiodinase type 2 (hDIO2) assay, developed at Great Lakes Toxicology and Ecology Division (GLTED) within the EPA's Center for Computational Toxicology and Exposure (CCTE), is designed to test the chemicals' ability to inhibit DIO2. Assay is based on iodide release measured by the Sandell-Kolthoff method and is run in 96-well plate format with assay plates run in triplicate (n=3). The method used for the deiodinase assay was largely based on Renko et al. (2012, 2015). These works describe the utilization of the SK reaction to measure deiodinase-liberated iodide in a 96-well-plate format. The SK reaction is based on the reduction of the yellow-colored cerium IV to the non-colored cerium III by arsenic, with the rate of this reaction increased in the presence of iodide in a concentration-dependent manner (Sandell and Kolthoff, 1937). Iodinated test chemicals can interfere as competitive inhibitors, or if the stock chemical has contaminating free-iodide present. Other chemicals, e.g.: nitrite, iron, and thiocyanate can interfere with the Sandell-Kolthoff reaction (see Sandell and Kolthoff, 1937).

A short description of test [3]: CCTE_Shafer_MEA_dev_network_spike_duration_std: CCTE's Neural Network Formation Assay for Standard Deviation of Network Spike Duration, Shafer Lab (AID 2284052).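 Also: area under curve of spike duration SD across recording days 5 to 12; hits are decreases in network spike duration SD versus DMSO vehicle.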 The procedure, abridged:
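Read-out is the trapezoidal area-under-the-curve across recordings made on days 5, 7, 9 and 12, fitted in the negative direction against DMSO baseline. Neurons were primary rat cortical cells treated from day 0, with treatment renewed at each feed.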

The nature of test [4]: CCTE_Shafer_MEA_dev_per_network_spike_spike_number_mean: CCTE's Neural Network Formation Assay for Mean Number of Spikes in a Network Spike, Shafer Lab (AID 2284053).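 As to AC50: fitted as decrease in spikes per network spike relative to DMSO.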 The procedure, abridged:
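Continuous twelve-day exposure of developing rat cortical networks grown over 16 microelectrodes per well; spontaneous firing is captured at four time points, and the per-network-spike spike number is integrated over development by trapezoidal AUC.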

Test [5] in a line: CCTE_Shafer_MEA_dev_per_network_spike_spike_percent: CCTE's Neural Network Formation Assay for Percent of Spikes in a Network Spike, Shafer Lab (AID 2284054). The method in brief: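 Primary rat cortical neurons on 16-electrode MEA wells (PEI-coated, laminin at plating), exposed from day 0 with renewal at DIV 5 and 9; spikes within 0.05 s of network-spike peaks over total spikes, AUC across days 5, 7, 9, 12.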

Another test has as its system DIO3 (gene 1735). Description: CCTE_GLTED_hDIO3: CCTE's human Deiodinase 3 (DIO3) Inhibition Assay, Great Lakes Toxicology and Ecology Division (GLTED) Lab (AID 2284055; active = hit-call score of the fitted dose curve at least 0.9, where 1 is the maximum;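 also: potency is for inhibition seen as loss of released iodide signal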). The method in brief: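 Enzyme activity is tracked as iodide release from substrate by recombinant human DIO3 over 3 h with chemical present. A second Sandell-Kolthoff step converts iodide to an absorbance signal, fitted relative to DMSO.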

A short description of test [6]: CCTE_Shafer_MEA_dev_LDH: CCTE's Lactate Dehydrogenase Assay for Cytotoxicity in the Neural Network Formation Assay, Shafer Lab (AID 2284068; active = hit-call score of the fitted dose curve at least 0.9, where 1 is the maximum;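 also: exposure for twelve days from plating with re-dosing on DIV 5 and 9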). The method in brief: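 Cytotoxicity companion to network-formation recordings: rat cortical neurons received compound over 12 days of development, re-dosed at DIV 5 and 9 feeds. Viability was inferred from LDH enzyme activity relative to DMSO.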

The nature of test [7]: UKN5_HCS_SBAD2_cell_viability: Viability Assessment in the University of Konstanz (UKN) Leist Lab Neurite Outgrowth Assay in human iPSC-derived immature Dorsal Root Ganglia Neurons (UKN5) (AID 2284056). The method in brief:
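iPSC-derived immature peripheral neurons (SBAD2) seeded on Matrigel with CHIR99021, SU5402 and DAPT, dosed 1 h later for 24 h. Viability from Hoechst H-33342 and calcein-AM live staining, high-content imaging; bidirectional fit versus DMSO.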

Test [8] can be described thus: UKN5_HCS_SBAD2_neurite_outgrowth: University of Konstanz (UKN) Leist Lab Neurite Outgrowth Assay in human iPSC-derived immature Dorsal Root Ganglia Neurons (UKN5) (AID 2284070). Conditions: actives raise or lower the signal. As for the experimental part:
UKN5_HCS_SBAD2 is a cell-based, multiplexed-readout assay screening for neurite outgrowth and cell viability that uses SBAD2 (peripheral neurons differentiated from iPSC), a human peripheral nervous system cell line, with measurements taken at […] after chemical dosing in a microplate: 96-well plate. UKN5, also referred to as PeriTox, is an assay that uses human iPSC line SBAD2 as a model of peripheral neurons. Following 24 hr chemical exposures in multi-well plates, neurite area is evaluated as a marker of neurite outgrowth using high-content imaging of cells stained with calcein-AM. Cell viability is assessed using stain Hoechst H-33342.UKN5_HCS_SBAD2_neurite_outgrowth is an assay component measured from the UKN5_HCS_SBAD2 assay. It is designed to make measurements of neurite outgrowth, a form of morphology reporter, as detected with Fluorescence intensity signals by HCS Fluorescent Imaging.The assay endpoint UKN5_HCS_SBAD2_neurite_outgrowth was analyzed with bidirectional fitting relative to DMSO as the negative control and baseline of activity. Using a type of morphology reporter, gain or loss-of-signal activity can be used to understand developmental effects. To generalize the intended target to other relatable targets, this assay endpoint is annotated to the neurodevelopment intended target family, where the subfamily is neurite outgrowth. […]

A word on the AC50: it is the concentration giving half of the maximal activity seen.

Where “and” joins values, the source holds several entries; their conditions need not be identical. Equal values may be shown once. Records with an inconclusive call do not appear. Where a structure was tested more than once in an assay, its records may differ in their call. Calls of active or inactive are those of the source. The calls were made as follows, unless noted: active = hit-call score of the fitted dose curve at least 0.9, where 1 is the maximum; inactive = score below 0.9.

In the case of `CCNc1nc(Cl)nc(NC(C)C)n1`, the molecule was called inactive (in test [1]; in test [2]; in the test on DIO2 (gene 1734); in test [3]; in [4]; in [5]). Further, the AC50 in the test on DIO3 (gene 1735) was 21.7 µM (active).

With `COc1ccc(C(c2ccc(OC)cc2)C(Cl)(Cl)Cl)cc1`, the molecule was classed as inactive in test [1]. Besides, the AC50 in test [2] was 8.43 µM (active); in test [3], 1.97 µM (active); in test [4] it was 9.95 µM (active); in [5], 3.28 µM (active); in [6], 4.87 µM (active).

Regarding `COP(N)(=O)SC` (stereo unspecified), the molecule was called inactive in test [1], in [2], in test [3], in test [4], in test [5] and in [6]. For the same molecule, the AC50 in test [2] was 15 µM (active).

For `CCCCNC(=O)n1c(NC(=O)OC)nc2ccccc21`, the result in test [1], in test [3], in test [5] and in [7] was inactive. Besides, the AC50 is 15 µM (active) in test [2], 15 µM (active) in [4] and 7.98 µM (active) in test [8].

With `Fc1ccc(Oc2ccnc3cc(Cl)cc(Cl)c23)cc1`, the AC50 in the test with DIO2 (gene 1734) was 10.1 µM (active); with DIO3 (gene 1735) it was 0.965 µM (active).

`N#Cc1nn(-c2c(Cl)cc(C(F)(F)F)cc2Cl)c(N)c1S(=O)C(F)(F)F` (stereo unspecified): the molecule was called inactive in test [1], in [2], in test [3] and in [4]. For the same molecule, the AC50 with DIO2 (gene 1734) was 29.6 µM (active); in [5] it was 4.41 µM (active); in the test with DIO3 (gene 1735), 1.13 µM (active); in test [6], 23.8 µM (active).

For `CCCCNC(=O)OCC#CI`, the call in test [1] was inactive. Further, the AC50 in test [2] is 3.81 µM (active) and 1.53 µM (active); in [3], 2.46 µM (active) and 1.09 µM (active); in [4] it was 2.76 µM (active) and 1.55 µM (active); in [5], 2.91 µM (active) and 1.17 µM (active); in [6], 3.84 µM (active) and 1.13 µM (active).

With `Oc1ccccc1-c1ccccc1`, the results for the AC50 in the test with DIO2 (gene 1734) and in the test on DIO3 (gene 1735) were 38.2 µM (active) and 89.4 µM (active), respectively.

Regarding `CCOc1cc(Oc2ccc(C(F)(F)F)cc2Cl)ccc1[N+](=O)[O-]`, the molecule was called inactive in test [1]. Further, the AC50 is 6.67 µM (active) in [2]; 1.13 µM (active) in test [3]; 4.48 µM (active) in test [4]; 13.2 µM (active) in [5]; 17.7 µM (active) in [6].

With `C=CCC1=C(C)[C@@H](OC(=O)[C@@H]2[C@@H](C=C(C)C)C2(C)C)CC1=O`, the result in [1], in test [3], in [4] and in [5] was inactive. Further, the half-maximal activity concentration (AC50) in test [2] was 10 µM (active).

On to `C=CC1(C)OC(=O)N(c2cc(Cl)cc(Cl)c2)C1=O` (stereo unspecified), for which the molecule was classed as inactive in test [1], in [3], in test [4], in [5] and in test [6]. In addition, the AC50 in test [2] was 50 µM (active).

Take `COC(=O)N(OC)c1ccccc1COc1ccn(-c2ccc(Cl)cc2)n1`: the AC50 is 0.128 µM (active) in test [1]; 72.5 nM (active) and 15.9 nM (active) in test [2]; 0.0788 µM (active) in [3]; 82.2 nM (active) and 11 nM (active) in [4]; 157 nM (active) and 13.6 nM (active) in [5]; 54.7 nM (active) and 5.99 nM (active) in test [6]. Moreover, the molecule was classed as inactive in test [1] and in test [3].

`CC(C)(C)c1ccc(CSc2cnn(C(C)(C)C)c(=O)c2Cl)cc1`: the AC50 in test [1] is 0.0028 µM (active); in [2] it was 0.0022 µM (active); in test [3] it was 0.000239 µM (active); in test [4] it was 0.00169 µM (active); in test [5] it was 0.00179 µM (active); in test [6], 0.00284 µM (active).
